Measured values reported in PubChem BioAssay (Tox21).
Results filed as inconclusive are left out. Unmarked numbers belong to inactive results. The call rests on the fitted dose curve.

system: not listed separately; experiment: p53 small molecule agonists, cell-based qHTS assay with rat liver microsomes: qHTS cell viability counter screen (AID 1963580); details: p53RE-bla HCT-116 + rat microsomes, ATP viability, 16 h; series mostly up to 66 µM; activity change, negative = cytotoxicity: at the top concentration
How it was run: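 Intracellular ATP, by CellTiter-Glo luminescence, defines viability. HCT-116 p53RE-bla cells, 4,000 per well, were compound-treated in the presence of rat liver microsomes and NADPH for 16 h at 37 C.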
Further: nearly all actives have a fitted effect of over 45% in size.
On the % scale 0 is the no-effect control and ±100 the full control effect.

| SMILES | activity change, negative = cytotoxicity |
| --- | --- |
| CCCOC(=O)CC | 0.0702% |
| C=CC(=O)N1CCOCC1 | 4.75% |
| C=CCOCC(O)CS(=O)(=O)O (stereo not given) | 10.6% |
| CCCCNCC | -5.52% |
| CCCC1CCC(=O)CC1 | 0.993% |
| CCC(C)COC(C)=O (stereo not given) | 3.19% |
| CCCNC(C)(C)COC(=O)c1ccccc1 | 3.93% [at 30.3 µM] |
| Cc1ccc(C#N)cc1 | 4.81% |
| Cc1nnc(SCC2=C(C(=O)O)N3C(=O)[C@@H](NC(=O)Cn4cnnn4)[C@H]3SC2)s1 | 6.61% [at 30.3 µM] |
| CCN(CC)CCNC(C(=O)OCCC(C)C)c1ccccc1 (stereo not given) | -1.05% [at 30.3 µM] |
| CCOC(=O)CC(C)C | -0.826% |
| CCCCCCCCCCCCC1CO1 (stereo not given) | 1.84% |
| O=C(O)/C=C(\CC(=O)O)C(=O)O | 7.59% [at 30.3 µM] |
| CCCCCCCCS(=O)(=O)O | 1.37% |
| CC(C)CCCCCOC(=O)CCCCC(=O)OCCCCCC(C)C | -9.51% |
| CCOc1ccc(NC(N)=O)cc1 | 0% |
| CC1(C)CC(O)CC(C)(C)N1[O] | -8.42% |
| CC(C)COC(=O)CCCCC(=O)OCC(C)C | 1.7% |
| O=C1NCC2(CCN(CCc3ccccc3)CC2)O1 | -3.06% [at 30.3 µM] |
| C=C(C)C(=O)OCC | -0.332% |

| SMILES | activity change, negative = cytotoxicity |
| --- | --- |
| CC(CO)(CO)[N+](=O)[O-] | 12.4% |
| C=CCCCCCCCCCCCCCC | -3.36% [at 13.5 µM] |
| OC(C#CCN1CCCC1)(c1ccccc1)c1ccccc1 | -3.78% [at 30.3 µM] |
| C=C(C)[C@@H]1CC=C(C)C(=O)C1 | 8.61% |
| CCC(C)N (stereo not given) | -0.443% |
| COC(C)=O | 5.12% |
| CCCCN1C[C@H](O)[C@@H](O)[C@H](O)[C@H]1CO | 0.813% [at 30.3 µM] |
| CC(=O)OCC(=O)NCCCOc1cccc(CN2CCCCC2)c1 | 1.99% [at 30.3 µM] |
| OC1CCCCC1c1ccccc1 (stereo not given) | 0% |
| CCCCCCCCCCC=O | 0.0341% |
| CC(C)(C)CC(C)(C)N | 1.33% |
| C=CCCCCCCCCOC(C)=O | -1.04% |
| C[C@H](NC(CCc1ccccc1)C(=O)O)C(=O)N1CCC[C@H]1C(=O)O (stereo not given in full) | -6.52% [at 30.3 µM] |
| CC(N=C(NC#N)Nc1ccncc1)C(C)(C)C (stereo not given) | 4.04% [at 30.3 µM] |
| OCCC1CCCCN1 (stereo not given) | -12.6% |
| C[C@]12CCC(=O)C=C1CC[C@H]1[C@@H]3CC[C@](O)(C(=O)CO)[C@@]3(C)C[C@H](O)[C@@]12F | -2.44% [at 30.3 µM] |
| CCC(C)(CCC(C)C)C(=O)O (stereo not given) | -9.29% |
| COP(=O)(O)OP(=O)(O)OC | -2.85% |
| CCCC(=O)OC/C=C(\C)CCC=C(C)C | 0.272% |
| NNC(=O)CP(=O)(c1ccccc1)c1ccccc1 | 1.48% [at 30.3 µM] |

system: not listed separately; experiment: p53 small molecule agonists, cell-based qHTS assay: qHTS cell viability counter screen (AID 1963581); details: p53RE-bla HCT-116 viability, ATP luminescence, 16 h; series mostly up to 66 µM; activity change, negative = cytotoxicity: at the top concentration
How it was run: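 Following 5 h attachment, HCT-116 p53RE-bla cells took up compound for 16 h at 37 C; the reporter was read with B/G FRET substrate (2 h RT), and viability then via CellTiter-Glo ATP luminescence.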

| SMILES | activity change, negative = cytotoxicity |
| --- | --- |
| CCCOC(=O)CC | 8.57% |
| C=CC(=O)N1CCOCC1 | -1.65% |
| C=CCOCC(O)CS(=O)(=O)O (stereo not given) | -1.35% |
| CCCCNCC | -12.4% |
| CCCC1CCC(=O)CC1 | 21.2% |
| CCC(C)COC(C)=O (stereo not given) | 1.92% |
| CCCNC(C)(C)COC(=O)c1ccccc1 | 4.8% [at 30.3 µM] |
| Cc1ccc(C#N)cc1 | -0.0266% |
| Cc1nnc(SCC2=C(C(=O)O)N3C(=O)[C@@H](NC(=O)Cn4cnnn4)[C@H]3SC2)s1 | -4.51% [at 30.3 µM] |
| CCN(CC)CCNC(C(=O)OCCC(C)C)c1ccccc1 (stereo not given) | -1.66% [at 30.3 µM] |
| CCOC(=O)CC(C)C | 1.9% |
| CCCCCCCCCCCCC1CO1 (stereo not given) | 19.8% |
| O=C(O)/C=C(\CC(=O)O)C(=O)O | -10.9% [at 30.3 µM] |
| CCCCCCCCS(=O)(=O)O | 0.775% |
| CC(C)CCCCCOC(=O)CCCCC(=O)OCCCCCC(C)C | 6.63% |
| CCOc1ccc(NC(N)=O)cc1 | -17.6% |
| CC1(C)CC(O)CC(C)(C)N1[O] | -9.98% |
| CC(C)COC(=O)CCCCC(=O)OCC(C)C | 6.13% |
| O=C1NCC2(CCN(CCc3ccccc3)CC2)O1 | 18.3% [at 30.3 µM] |
| C=C(C)C(=O)OCC | 4.68% |

| SMILES | activity change, negative = cytotoxicity |
| --- | --- |
| CC(CO)(CO)[N+](=O)[O-] | -2.79% |
| C=CCCCCCCCCCCCCCC | -15.7% [at 13.5 µM] |
| OC(C#CCN1CCCC1)(c1ccccc1)c1ccccc1 | 17.4% [at 30.3 µM] |
| C=C(C)[C@@H]1CC=C(C)C(=O)C1 | 22.7% |
| CCC(C)N (stereo not given) | 5.77% |
| COC(C)=O | 1.19% |
| CCCCN1C[C@H](O)[C@@H](O)[C@H](O)[C@H]1CO | 20.8% [at 30.3 µM] |
| CC(=O)OCC(=O)NCCCOc1cccc(CN2CCCCC2)c1 | 25.7% [at 30.3 µM] |
| OC1CCCCC1c1ccccc1 (stereo not given) | 11.7% |
| CCCCCCCCCCC=O | -3.76% |
| CC(C)(C)CC(C)(C)N | -9.25% |
| C=CCCCCCCCCOC(C)=O | -8.66% |
| C[C@H](NC(CCc1ccccc1)C(=O)O)C(=O)N1CCC[C@H]1C(=O)O (stereo not given in full) | -0.845% [at 30.3 µM] |
| CC(N=C(NC#N)Nc1ccncc1)C(C)(C)C (stereo not given) | 7.32% [at 30.3 µM] |
| OCCC1CCCCN1 (stereo not given) | 1.19% |
| C[C@]12CCC(=O)C=C1CC[C@H]1[C@@H]3CC[C@](O)(C(=O)CO)[C@@]3(C)C[C@H](O)[C@@]12F | -3.16% [at 30.3 µM] |
| CCC(C)(CCC(C)C)C(=O)O (stereo not given) | 0.932% |
| COP(=O)(O)OP(=O)(O)OC | 1.44% |
| CCCC(=O)OC/C=C(\C)CCC=C(C)C | 29.4% |
| NNC(=O)CP(=O)(c1ccccc1)c1ccccc1 | -10.2% [at 30.3 µM] |

molecular target: 5-hydroxytryptamine receptor 2A (Homo sapiens) (UniProt P28223); experiment: 5-hydroxytryptamine receptor 2A (HTR2A) small molecule antagonists, cell-based qHTS assay (AID 1963586); details: HTR2A-CHO cells, DOI-induced calcium flux, fluorescence; series mostly up to 61.5 µM; activity, negative = inhibition: at the top concentration
Sequence (P28223 whole entry, looked up): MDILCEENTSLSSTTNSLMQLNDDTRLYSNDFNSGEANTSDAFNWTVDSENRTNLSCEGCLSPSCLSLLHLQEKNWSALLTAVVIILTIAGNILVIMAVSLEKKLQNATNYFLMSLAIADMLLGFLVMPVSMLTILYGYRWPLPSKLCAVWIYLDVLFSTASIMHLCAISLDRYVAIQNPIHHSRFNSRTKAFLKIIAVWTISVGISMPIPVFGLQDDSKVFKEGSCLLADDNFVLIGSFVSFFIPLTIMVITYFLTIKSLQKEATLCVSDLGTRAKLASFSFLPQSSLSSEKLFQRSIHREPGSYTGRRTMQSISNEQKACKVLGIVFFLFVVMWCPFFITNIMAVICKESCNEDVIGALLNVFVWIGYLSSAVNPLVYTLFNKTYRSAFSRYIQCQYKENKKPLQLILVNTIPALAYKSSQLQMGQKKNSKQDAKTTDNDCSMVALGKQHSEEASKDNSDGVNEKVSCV
How it was run: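 Antagonist-mode intracellular calcium assay: DOI (4 nM) added after 5 min compound pre-incubation at room temperature to dye-loaded HTR2A-CHO cells. Fluorescence followed for 3 min, sampled every second.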

| SMILES | activity, negative = inhibition |
| --- | --- |
| CCCOC(=O)CC | 63.7% |
| C=CC(=O)N1CCOCC1 | 6.71% |
| C=CCOCC(O)CS(=O)(=O)O (stereo not given) | -1.01% |
| CCCCNCC | -20% |
| CCCC1CCC(=O)CC1 | -5.99% |
| CCC(C)COC(C)=O (stereo not given) | 29.2% |
| CCCNC(C)(C)COC(=O)c1ccccc1 | -11.6% [at 28.5 µM] |
| Cc1ccc(C#N)cc1 | 15% |
| Cc1nnc(SCC2=C(C(=O)O)N3C(=O)[C@@H](NC(=O)Cn4cnnn4)[C@H]3SC2)s1 | 22.3% [at 28.5 µM] |
| CCN(CC)CCNC(C(=O)OCCC(C)C)c1ccccc1 (stereo not given) | -10.6% [at 28.5 µM] |
| CCOC(=O)CC(C)C | 25.8% |
| CCCCCCCCCCCCC1CO1 (stereo not given) | 62.9% |
| O=C(O)/C=C(\CC(=O)O)C(=O)O | 15.5% [at 28.5 µM] |
| CCCCCCCCS(=O)(=O)O | -16.1% |
| CC(C)CCCCCOC(=O)CCCCC(=O)OCCCCCC(C)C | -0.132% |
| CCOc1ccc(NC(N)=O)cc1 | 8.3% |
| CC1(C)CC(O)CC(C)(C)N1[O] | 9.6% |
| CC(C)COC(=O)CCCCC(=O)OCC(C)C | 20.2% |
| O=C1NCC2(CCN(CCc3ccccc3)CC2)O1 | 6.38% [at 28.5 µM] |
| C=C(C)C(=O)OCC | 35.7% |

| SMILES | activity, negative = inhibition |
| --- | --- |
| CC(CO)(CO)[N+](=O)[O-] | -0.285% |
| C=CCCCCCCCCCCCCCC | 4.99% [at 12.7 µM] |
| OC(C#CCN1CCCC1)(c1ccccc1)c1ccccc1 | -16.1% [at 28.5 µM] |
| C=C(C)[C@@H]1CC=C(C)C(=O)C1 | 11.9% |
| CCC(C)N (stereo not given) | -2.58% |
| COC(C)=O | -7.77% |
| CCCCN1C[C@H](O)[C@@H](O)[C@H](O)[C@H]1CO | -23.4% [at 28.5 µM] |
| CC(=O)OCC(=O)NCCCOc1cccc(CN2CCCCC2)c1 | -12.2% [at 28.5 µM] |
| OC1CCCCC1c1ccccc1 (stereo not given) | 1.85% |
| CCCCCCCCCCC=O | 8.2% |
| CC(C)(C)CC(C)(C)N | 23.8% |
| C=CCCCCCCCCOC(C)=O | 2.35% |
| C[C@H](NC(CCc1ccccc1)C(=O)O)C(=O)N1CCC[C@H]1C(=O)O (stereo not given in full) | 2.82% [at 28.5 µM] |
| CC(N=C(NC#N)Nc1ccncc1)C(C)(C)C (stereo not given) | 6.04% [at 28.5 µM] |
| OCCC1CCCCN1 (stereo not given) | 0.251% |
| C[C@]12CCC(=O)C=C1CC[C@H]1[C@@H]3CC[C@](O)(C(=O)CO)[C@@]3(C)C[C@H](O)[C@@]12F | -6.25% [at 28.5 µM] |
| CCC(C)(CCC(C)C)C(=O)O (stereo not given) | 5.71% |
| COP(=O)(O)OP(=O)(O)OC | -10.2% |
| CCCC(=O)OC/C=C(\C)CCC=C(C)C | -9.85% |
| NNC(=O)CP(=O)(c1ccccc1)c1ccccc1 | 21.2% [at 28.5 µM] |
